From PubChem BioAssay AID540321 (Johns Hopkins Ion Channel Center, 2011)

Each molecule was assayed against Inward rectifier potassium channel 2 (Mus musculus) (UniProt P35561) (assay: off-target blockade of inward rectifier Kir2.1 – cell-based, FluxOR thallium flux, CRC round 2, selectivity assay for KCNK9 inhibitor project, SAR follow-up (AID 540321)). Settings: Kir2.1-expressing cells; series mostly up to 30 µM; fluorescence ratio, lower = inhibition: at the top concentration;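 active means Inhibition of the Kir2.1 potassium channel over 30% at some tested dose, plus a fitted dose response curve; inactive means no Kir2.1 inhibition at any dose, or no curve fitted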.
Chain of Inward rectifier potassium channel 2 (Mus musculus) (P35561 whole entry, looked up): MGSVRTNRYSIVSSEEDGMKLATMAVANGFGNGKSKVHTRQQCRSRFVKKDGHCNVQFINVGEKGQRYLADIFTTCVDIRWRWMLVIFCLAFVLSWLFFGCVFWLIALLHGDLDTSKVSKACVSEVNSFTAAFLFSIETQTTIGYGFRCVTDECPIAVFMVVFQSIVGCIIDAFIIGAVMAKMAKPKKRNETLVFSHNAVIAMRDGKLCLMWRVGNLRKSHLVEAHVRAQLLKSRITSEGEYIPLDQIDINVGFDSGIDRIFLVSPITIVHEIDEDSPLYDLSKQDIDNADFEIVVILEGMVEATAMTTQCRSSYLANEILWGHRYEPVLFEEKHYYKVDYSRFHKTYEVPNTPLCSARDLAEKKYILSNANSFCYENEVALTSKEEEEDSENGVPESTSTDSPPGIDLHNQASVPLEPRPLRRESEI

Fluorescence ratio, lower = inhibition, inactive:
Cc1cccc(C(=O)Nc2cccc(NC(=O)c3cccc(C(F)(F)F)c3)c2)c1 1.59
COc1ccccc1NC(=O)c1cccc(NC(=O)c2ccccc2)c1 1.83
COc1ccccc1NC(=O)c1cccc(NC(=O)c2ccccc2OC)c1 1.93
Cc1cccc(C(=O)Nc2cccc(NC(=O)c3ccncc3)c2)c1 1.68
Cc1cccc(C(=O)Nc2cccc(NC(=O)c3ccccc3C(F)(F)F)c2)c1 1.51
Cc1cccc(C(=O)Nc2ccccc2NC(=O)c2ccccc2)c1 1.62
CCOc1ccccc1C(=O)Nc1cccc(NC(=O)c2ccccc2C(F)(F)F)c1 1.97
COc1ccccc1-c1n[nH]c(=S)n1C(C)C1CC2CCC1C2 (stereo not given) 1.68
CC(C1CC2CCC1C2)n1c(-c2cccc(Cl)c2)n[nH]c1=S (stereo not given) 1.62
COc1ccccc1NC(=O)c1cccc(NC(=O)CC2CCCC2)c1 1.81
Cc1ccccc1C(=O)Nc1cccc(NC(=O)c2ccccc2)c1 1.71
Cc1cccc(C(=O)Nc2cccc(NC(=O)C3CCCCC3)c2)c1 1.5
CCOc1ccc(NC(=O)c2cccc(NC(=O)C3CCCC3)c2)cc1 1.78
CCOc1ccccc1NC(=O)c1cccc(NC(=O)c2ccc(C(F)(F)F)cc2)c1 1.75
O=C(Nc1cccc(NC(=O)c2cccc(C(F)(F)F)c2)c1)c1ccccc1 1.41
COc1cccc(C(=O)Nc2cccc(NC(=O)c3cccc(C)c3)c2)c1 1.55
CCOc1ccccc1NC(=O)c1cccc(NC(=O)c2cccc(Cl)c2)c1 1.84
CCOc1ccccc1NC(=O)c1cccc(NC(=O)C2CC2)c1 1.76
CCOc1ccccc1NC(=O)c1cccc(NC(=O)c2ccccc2OC)c1 1.95
CCOc1ccccc1NC(=O)c1cccc(NC(=O)c2cccc(C(F)(F)F)c2)c1 1.69
CCOc1ccccc1NC(=O)c1cccc(NC(=O)C2CCCO2)c1 (stereo not given) 1.75
CC(C1CC2CCC1C2)n1c(-c2ccsc2)n[nH]c1=S (stereo not given) 1.42
Cc1cccc(C(=O)Nc2cccc(NC(=O)c3ccccc3C)c2)c1 1.81
Cc1cccc(C(=O)Nc2cccc(NC(=O)c3ccccc3C(C)C)c2)c1 1.66
Cc1ccc(-c2n[nH]c(=S)n2C(C)C2CC3CCC2C3)cc1 (stereo not given) 1.91
COc1ccc(C(=O)Nc2cccc(NC(=O)c3cccc(C)c3)c2)cc1 1.58
CC(C1CC2CCC1C2)n1c(-c2ccoc2)n[nH]c1=S (stereo not given) 1.15
Cc1cccc(S(=O)(=O)Nc2cccc(NC(=O)c3ccccc3)c2)c1 1.58
O=C(Nc1cccc(NC(=O)c2ccccn2)c1)c1ccccc1 1.67
COc1ccccc1C(=O)Nc1cccc(NC(=O)c2ccccc2C(C)C)c1 1.72
Cc1cccc(C(=O)Nc2cccc(NC(=O)c3ccccc3OC(F)(F)F)c2)c1 1.76
Cc1cccc(-c2n[nH]c(=S)n2C(C)C2CC3CCC2C3)c1 (stereo not given) 1.66
Cc1ccccc1-c1n[nH]c(=S)n1C(C)C1CC2CCC1C2 (stereo not given) 1.58
COc1ccccc1C(=O)Nc1cccc(NC(=O)c2ccccc2)c1 1.79
CCOc1ccccc1NC(=O)c1cccc(NC(=O)c2ccccc2Cl)c1 1.21
